From PubChem BioAssay
Active and inactive are the calls of the source.

What was measured:
[1] = binders of probe aFSTL3 on microarray, primary screen, stem cell growth factor project, biochemical, small-molecule microarray, fluorescence 635/667 (AID 1064); conditions: higher = more signal;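 further: measures binding of the biotinylated anti-FSTL3 antibody to printed compounds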
[2] = binders from COS7 lysate, DM2A8 probe, primary screen, torsin A project, cell lysate, small-molecule microarray, fluorescence 635/667 (AID 1065); conditions: higher = more signal, COS7 lysate expressing mutant human TOR1A
[3] = binders of probe aFGF2 on microarray, primary screen, stem cell growth factor project, biochemical, small-molecule microarray, fluorescence 635/667 (AID 1067); conditions: higher = more signal;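 further: measures binding of biotinylated aFGF2 protein to printed compounds on slides; z-score merges feature fluorescence and signal-to-noise across triplicate slides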
[4] = binders of probe aFGF10 on microarray, primary screen, stem cell growth factor project, biochemical, small-molecule microarray, fluorescence 635/667 (AID 1071); conditions: higher = more signal;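 further: score merges 667 nm spot intensity and signal to noise from triplicate slides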
[5] = target: Neurogenic locus notch homolog protein 2 (Homo sapiens) (UniProt Q04721); assay: Notch2 binders on small-molecule microarrays, primary screen, biochemical, small-molecule microarray, 635 nm fluorescence, stem cell growth factors (AID 1073); conditions: Notch2 binding, higher = more signal
[6] = target: Pro-neuregulin-1, membrane-bound isoform (Homo sapiens) (UniProt Q02297); assay: NRG1 binders on small-molecule microarrays, primary screen, psychiatric disease protein project, biochemical, small-molecule microarray, fluorescence 635/667 (AID 1075); conditions: NRG1 binding, 635 nm fluorescence, higher = more signal;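 further: score combines 667 nm spot fluorescence with signal to noise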
Pro-neuregulin-1, membrane-bound isoform (Homo sapiens), sequence (Q02297 whole entry, looked up, the tested form may be a part, canonical isoform): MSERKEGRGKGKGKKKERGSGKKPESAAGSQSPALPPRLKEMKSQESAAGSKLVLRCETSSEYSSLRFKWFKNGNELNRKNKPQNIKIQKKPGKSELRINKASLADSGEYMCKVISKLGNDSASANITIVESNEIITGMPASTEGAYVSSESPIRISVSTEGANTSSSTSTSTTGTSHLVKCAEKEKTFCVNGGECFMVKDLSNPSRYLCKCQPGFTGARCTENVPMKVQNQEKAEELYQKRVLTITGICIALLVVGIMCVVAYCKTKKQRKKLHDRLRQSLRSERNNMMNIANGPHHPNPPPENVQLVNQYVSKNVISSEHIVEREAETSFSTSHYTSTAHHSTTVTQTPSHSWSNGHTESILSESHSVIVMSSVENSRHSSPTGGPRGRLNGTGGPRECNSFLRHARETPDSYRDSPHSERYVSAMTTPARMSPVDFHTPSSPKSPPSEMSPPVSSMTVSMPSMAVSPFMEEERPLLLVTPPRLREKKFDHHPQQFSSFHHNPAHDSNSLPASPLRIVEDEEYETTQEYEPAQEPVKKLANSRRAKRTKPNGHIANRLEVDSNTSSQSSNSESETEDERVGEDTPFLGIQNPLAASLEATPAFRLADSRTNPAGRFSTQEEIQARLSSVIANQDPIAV

[7] = test system: Neuregulin-1 EGF-like domain; assay: binders of neuregulin-1 EGF-like domain, primary screen, biochemical, small-molecule microarray, 635 nm fluorescence (AID 1081); conditions: small-molecule microarray binding, higher = more signal;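 further: binding of the protein to compounds printed on small-molecule microarray slides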
[8] = FRG1 promoter luciferase signal modulators, primary screen, FRG1 inhibition for FSHD, cell-based, C2C12 myotubes, firefly/Renilla luciferase, luminescence (AID 1084); conditions: higher = more signal, called active from +8 up or from −8 down
[9] = binders of probe aFST on microarray, primary screen, stem cell growth factor project, biochemical, small-molecule microarray, fluorescence 635/667 (AID 1086); conditions: higher = more signal;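 further: score merges 667 nm fluorescence with signal-to-noise of each printed compound spot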
[10] = binders of probe aHhip on microarray, primary screen, stem cell growth factor project, biochemical, small-molecule microarray, fluorescence 635/667 (AID 1087); conditions: higher = more signal;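 further: score merges spot fluorescence at 667nm with spot signal to noise ratio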
[11] = test system: PRMT1 (protein arginine N-methyltransferase 1); assay: PRMT1 binders on small-molecule microarrays, primary screen, biochemical, small-molecule microarray, 635 nm fluorescence (AID 1088); conditions: small-molecule microarray binding, higher = more signal;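 further: binding of Prmt1 protein to compounds spotted on small-molecule microarray slides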
[12] = yeast growth modulation, basal conditions, primary screen, YJM789 clinical isolate, OD600, 24 h (AID 1089);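 further: growth of clinical yeast isolate S. cerevisiae YJM 789 seeded 1000 cells per well; test concentration not given here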; conditions: S. cerevisiae YJM789 growth, higher = more signal, called active from +8 up or from −8 down
[13] = fission yeast growth modulation, primary screen, strain 972, OD600, 24 h, no modulator (AID 1090);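 further: basal condition with compound alone and no growth modifier present; test concentration not given here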; conditions: S. pombe 972 growth, higher = more signal, called active from +8 up or from −8 down
[14] = S. cerevisiae growth modulation with rapamycin, primary screen, strain BY4716, OD600, 96 h (AID 1091); conditions: higher = more signal, called active from +8 up or from −8 down; further: test concentration not given here
[15] = target: Torsin-1A-interacting protein 2 (Homo sapiens) (UniProt Q8NFQ8); assay: LULL1 binders on small-molecule microarray, primary screen, cell lysate, human LULL1 lysate, 635/667 nm fluorescence (AID 1092); conditions: hLULL1 lysate binding, 635 nm fluorescence, higher = more signal;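 further: probe is lysate of COS7 cells overexpressing human LULL1; score merges per-feature 667 nm fluorescence with signal-to-noise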
Torsin-1A-interacting protein 2 (Homo sapiens), sequence (Q8NFQ8 whole entry, looked up): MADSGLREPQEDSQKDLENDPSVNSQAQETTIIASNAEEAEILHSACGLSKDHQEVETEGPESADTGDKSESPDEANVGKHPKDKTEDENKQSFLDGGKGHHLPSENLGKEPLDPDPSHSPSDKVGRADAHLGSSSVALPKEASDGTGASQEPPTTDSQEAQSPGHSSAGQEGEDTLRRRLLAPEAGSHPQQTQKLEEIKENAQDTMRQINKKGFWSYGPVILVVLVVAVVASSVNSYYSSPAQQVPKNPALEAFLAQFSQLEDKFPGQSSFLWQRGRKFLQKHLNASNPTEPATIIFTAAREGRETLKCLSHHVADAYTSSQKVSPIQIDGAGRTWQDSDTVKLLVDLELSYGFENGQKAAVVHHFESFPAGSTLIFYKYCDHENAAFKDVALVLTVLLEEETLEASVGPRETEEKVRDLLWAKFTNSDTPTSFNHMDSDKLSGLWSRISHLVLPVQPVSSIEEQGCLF

[16] = E. coli growth modulation, two-sided OD650, primary screen, E. coli filamentation project, strain DRC41, 24 h (AID 1093); conditions: OD650, 24 h, higher = more signal, called active from +8 up or from −8 down;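 further: MC1000 strain lacking acrAB efflux and sulA so SOS filamentation is blocked; test concentration not given here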
[17] = small-molecule microarray binders of probe aLefty2, primary screen, biochemical, biotinylated probe, 635/667 nm fluorescence (AID 1094); conditions: higher = more signal;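 further: score merges spot fluorescence near 667 nm with spot signal-to-noise ratio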
[18] = test system: Noggin (protein binding on small-molecule microarray); assay: Noggin binders on small-molecule microarray, primary screen, biochemical, 635/667 nm fluorescence (AID 1095); conditions: 635 nm fluorescence, higher = more signal;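 further: score merges 667 nm feature fluorescence with signal to noise over triplicate slides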
[19] = target: Neurogenic locus notch homolog protein 3 (Homo sapiens) (UniProt Q9UM47); assay: NOTCH3 binders on small-molecule microarray, primary screen, biochemical, 635/667 nm fluorescence (AID 1096); conditions: NOTCH3 binding, 635 nm fluorescence, higher = more signal
Neurogenic locus notch homolog protein 3 (Homo sapiens), sequence (Q9UM47 whole entry, looked up): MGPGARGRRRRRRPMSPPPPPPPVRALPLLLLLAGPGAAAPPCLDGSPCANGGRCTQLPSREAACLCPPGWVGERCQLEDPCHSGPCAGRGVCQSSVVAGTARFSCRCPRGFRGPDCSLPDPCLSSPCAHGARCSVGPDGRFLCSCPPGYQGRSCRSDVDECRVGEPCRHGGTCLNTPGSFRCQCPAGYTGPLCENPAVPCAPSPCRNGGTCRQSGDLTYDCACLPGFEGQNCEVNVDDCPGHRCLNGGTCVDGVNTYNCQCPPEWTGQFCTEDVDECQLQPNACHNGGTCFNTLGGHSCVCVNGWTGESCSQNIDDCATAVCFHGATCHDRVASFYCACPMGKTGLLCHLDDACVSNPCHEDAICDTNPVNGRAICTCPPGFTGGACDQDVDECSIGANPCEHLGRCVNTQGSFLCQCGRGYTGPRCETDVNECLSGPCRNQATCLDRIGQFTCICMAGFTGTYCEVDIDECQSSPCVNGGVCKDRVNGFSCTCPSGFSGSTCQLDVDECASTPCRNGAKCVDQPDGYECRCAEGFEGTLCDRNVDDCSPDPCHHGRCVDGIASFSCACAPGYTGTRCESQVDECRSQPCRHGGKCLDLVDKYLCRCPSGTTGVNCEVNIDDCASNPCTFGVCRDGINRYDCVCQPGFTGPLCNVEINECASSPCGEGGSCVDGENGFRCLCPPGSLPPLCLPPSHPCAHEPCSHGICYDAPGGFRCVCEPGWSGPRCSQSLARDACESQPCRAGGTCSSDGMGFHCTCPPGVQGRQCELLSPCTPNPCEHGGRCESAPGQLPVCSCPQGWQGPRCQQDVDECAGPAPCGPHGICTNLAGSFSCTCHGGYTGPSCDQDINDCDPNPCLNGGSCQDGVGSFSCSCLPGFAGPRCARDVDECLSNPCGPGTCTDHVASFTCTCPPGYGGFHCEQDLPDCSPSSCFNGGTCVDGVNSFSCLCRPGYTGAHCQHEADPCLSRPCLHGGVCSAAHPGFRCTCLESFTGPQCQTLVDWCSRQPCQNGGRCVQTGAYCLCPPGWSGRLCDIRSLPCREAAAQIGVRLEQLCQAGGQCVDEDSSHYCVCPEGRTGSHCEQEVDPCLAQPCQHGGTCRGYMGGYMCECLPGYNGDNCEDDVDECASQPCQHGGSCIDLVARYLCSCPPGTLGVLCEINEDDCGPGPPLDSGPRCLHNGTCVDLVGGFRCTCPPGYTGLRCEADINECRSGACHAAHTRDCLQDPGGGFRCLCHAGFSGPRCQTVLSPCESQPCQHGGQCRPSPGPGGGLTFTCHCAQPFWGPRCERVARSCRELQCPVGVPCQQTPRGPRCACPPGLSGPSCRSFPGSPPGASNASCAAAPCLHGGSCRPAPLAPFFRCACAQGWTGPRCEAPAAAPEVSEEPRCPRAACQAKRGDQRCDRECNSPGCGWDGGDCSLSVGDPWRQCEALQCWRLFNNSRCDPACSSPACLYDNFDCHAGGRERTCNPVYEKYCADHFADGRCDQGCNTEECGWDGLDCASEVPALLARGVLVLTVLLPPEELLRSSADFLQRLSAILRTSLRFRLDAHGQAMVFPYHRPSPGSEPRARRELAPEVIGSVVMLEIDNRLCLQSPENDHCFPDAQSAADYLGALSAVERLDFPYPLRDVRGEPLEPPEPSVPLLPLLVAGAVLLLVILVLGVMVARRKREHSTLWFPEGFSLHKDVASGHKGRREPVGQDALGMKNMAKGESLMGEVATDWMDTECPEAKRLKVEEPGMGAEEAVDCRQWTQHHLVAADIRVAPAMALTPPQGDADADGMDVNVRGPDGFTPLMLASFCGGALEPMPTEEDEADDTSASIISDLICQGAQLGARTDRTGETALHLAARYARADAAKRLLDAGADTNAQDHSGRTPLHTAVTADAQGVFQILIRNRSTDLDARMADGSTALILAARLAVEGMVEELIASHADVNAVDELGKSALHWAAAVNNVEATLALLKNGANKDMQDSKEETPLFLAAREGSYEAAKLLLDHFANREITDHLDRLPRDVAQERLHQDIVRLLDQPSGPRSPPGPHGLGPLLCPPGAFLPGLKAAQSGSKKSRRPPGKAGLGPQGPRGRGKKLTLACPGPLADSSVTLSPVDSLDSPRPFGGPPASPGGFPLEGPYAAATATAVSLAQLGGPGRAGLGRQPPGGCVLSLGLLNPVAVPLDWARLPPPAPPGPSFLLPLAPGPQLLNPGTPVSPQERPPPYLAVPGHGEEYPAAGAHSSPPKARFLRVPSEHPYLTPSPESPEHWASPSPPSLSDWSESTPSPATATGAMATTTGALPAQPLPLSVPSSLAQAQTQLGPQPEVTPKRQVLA

[20] = small-molecule microarray binders of probe aEGFR, primary screen, biochemical, biotinylated probe, 635/667 nm fluorescence (AID 1097); conditions: higher = more signal;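 further: probe is a biotinylated anti-EGFR antibody binding compounds printed on slides; score combines fluorescence near 667 nm and signal to noise of each spot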

| Compound | composite z-score [1] | composite z-score [2] | composite z-score [3] | composite z-score [4] | composite z-score [5] | composite z-score [6] | composite z-score [7] | z-score [8] | composite z-score [9] | composite z-score [10] | composite z-score [11] | z-score [12] | z-score [13] | z-score [14] | composite z-score [15] | z-score [16] | composite z-score [17] | composite z-score [18] | composite z-score [19] | composite z-score [20] |
| --- | --- | --- | --- | --- | --- | --- | --- | --- | --- | --- | --- | --- | --- | --- | --- | --- | --- | --- | --- | --- |
| O=C1C2C=CC(C(O)c3cccc(O)c3)N(Nc3ccccc3)C2C(=O)N1c1ccccc1 (stereo not given) | -0.0667 | -0.73 | -0.0901 | 0.212 | 1.08 | 0.977 | 1.11 | 1.23 (inactive) | 0.35 | -0.0003 | -0.413 | 0.629 (inactive) | -0.581 (inactive) | 0.299 (inactive) | 2.92 | -0.542 (inactive) | 0.005 | -0.525 | 0.535 | -0.0416 |
| O=C1C[C@@](C(=O)NCc2ccccc2)(c2ccc([N+](=O)[O-])cc2)[C@@H](c2ccc(CO)cc2I)N1CC12CC3CC(CC(C3)C1)C2 | -0.262 | 0.656 | -0.0412 | 0.831 | 1.2 | 0.656 | 1.15 | -1.32 (inactive) | 0.572 | 0.261 | 1.55 | -0.369 (inactive) | -0.613 (inactive) | 2.84 (inactive) | 2.61 | -0.343 (inactive) | 0.0578 | 1.8 | 1.09 | 0.0042 |
| C=CCC(OC(C)=O)[C@@H]1[C@@H](N(Cc2ccc(-c3cccc(C(F)(F)F)c3)o2)C(=O)c2cccc3ccccc23)c2cc(OCCCO)ccc2N1C(=O)Cc1ccc(OC)cc1 (stereo not given in full) | -0.238 | -0.125 | -0.143 | -0.0597 | -0.386 | 0.0701 | -0.398 | 0.317 (inactive) | 0.378 | -0.179 | 0.224 | 0.504 (inactive) | -0.117 (inactive) | -0.296 (inactive) | 0.648 | 0.776 (inactive) | 0.0054 | 0.266 | 0.263 | -0.133 |
| COC(=O)[C@@]1(Cc2ccc(F)cc2)[C@H]2c3cc(C(=O)N4CCCC4)n(C)c3C[C@H]2CN1C(=O)c1ccccc1 | 1.18 | 0.155 | 0.404 | 0.779 | 1.69 | 2.15 | 1.34 | -0.234 (inactive) | 0.951 | -0.0645 | 0.579 | -0.42 (inactive) | 0.252 (inactive) | -0.658 (inactive) | 3.25 | 0.508 (inactive) | 0.744 | -0.662 | 0.405 | -0.0259 |
| COCC(=C=CC[C@@H](O)c1ccc(OCCO)cc1)CCO | -0.394 | 1.19 | -0.0861 | 0.115 | -0.0206 | 1.45 | 0.745 | 1.67 (inactive) | 0.17 | -0.249 | 0.271 | 0.177 (inactive) | 0.0708 (inactive) | -0.18 (inactive) | 1.73 | 0.802 (inactive) | -0.132 | 0.913 | 0.622 | -0.125 |
| CCC(CC)C(O)C1C=CC2C(=O)N(c3ccccc3)C(=O)C2N1Nc1ccc([N+](=O)[O-])cc1 (stereo not given) | 0.453 | -0.0903 | 0.22 | 0.848 | 1.56 | 1.07 | 1.26 | -1.91 (inactive) | 0.944 | 0.327 | 1.53 | -0.255 (inactive) | 1.27 (inactive) | 1.28 (inactive) | 3 | -0.27 (inactive) | 0.323 | 0.0809 | 1.07 | 0.277 |
| Cc1ccc(S[C@]2(C(=O)NCc3ccccc3)CC(=O)N(Cc3cc(C(F)(F)F)cc(C(F)(F)F)c3)[C@@H]2c2ccc(CO)cc2I)cc1 | 0.436 | -0.3 | -0.0767 | -1.03 | -1.44 | 1.11 | 0.623 | -0.452 (inactive) | -0.292 | -0.132 | -0.455 | 0.269 (inactive) | -2.56 (inactive) | 0.49 (inactive) | 0.742 | -0.607 (inactive) | 0.01 | -1.71 | -1.93 | -0.3 |
| CC(C)OC(=O)CC(=O)CC(O)c1ccc([N+](=O)[O-])cc1 (stereo not given) | 0.231 | 0.219 | 0.0033 | 0.307 | 0.795 | 0.0916 | 0.438 | 0.719 (inactive) | 0.0731 | -0.123 | 0.65 | -0.0857 (inactive) | -0.26 (inactive) | -0.34 (inactive) | 1.27 | -0.215 (inactive) | 0.0416 | -0.0624 | 0.422 | -0.213 |
| CCOC(=O)C=Cc1ccccc1O | -0.13 | 0.0396 | -0.0156 | 0.205 | 0.578 | -0.0345 | 0.614 | 0.911 (inactive) | 0.245 | -0.0003 | 0.697 | -23.9 (active) | -9.67 (active) | -1.89 (inactive) | 1.44 | 0.354 (inactive) | -0.0432 | -0.0491 | 0.947 | 0.0594 |
| COc1cc(NN2C(C(O)C3CCCCC3)C=CC3C(=O)N(C)C(=O)C32)cc(OC)c1OC (stereo not given) | 0.322 | 0.054 | 0.162 | 0.306 | 1.59 | 1.65 | 1.21 | 0.391 (inactive) | 0.479 | 0.0877 | 1.48 | 0.137 (inactive) | 0.169 (inactive) | 0.0624 (inactive) | 3.46 | -0.853 (inactive) | 0.855 | -0.0279 | 1.09 | 0.186 |
